LmPK inh – qHTS Assay for Inhibitors of Leishmania Mexicana Pyruvate Kinase (LmPK); AID 1721, 2009; Q27686; hit rate 0.37% among 290,000; purified LmPK, Kinase-Glo ATP luminescence, 1 h; Potency, µM (doses to about 57.5 µM), for the others: top-dose activity change, negative = inhibition, usual class: inhibitors
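In 50 mM imidazole pH 7.2 with 7 mM MgCl2, LmPK (0.1 nM) turned over PEP (0.5 mM) and ADP (0.1 mM) for 1 h at room temperature. Luciferase read-out of ATP.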
Giardia FBPA inh – qHTS Assay for Inhibitors of Fructose-1,6-bisphosphate Aldolase from Giardia Lamblia; purified Giardia FBPA; hit rate 0.71% among 290,000; A8B2U2; Potency, µM (series often up to 59.6 µM), for inactives: at the top dose activity, negative = inhibition, usual class: inhibitors; further: nearly all actives have a fitted effect of over 55% in size
Target sequence (A8B2U2 whole entry, looked up): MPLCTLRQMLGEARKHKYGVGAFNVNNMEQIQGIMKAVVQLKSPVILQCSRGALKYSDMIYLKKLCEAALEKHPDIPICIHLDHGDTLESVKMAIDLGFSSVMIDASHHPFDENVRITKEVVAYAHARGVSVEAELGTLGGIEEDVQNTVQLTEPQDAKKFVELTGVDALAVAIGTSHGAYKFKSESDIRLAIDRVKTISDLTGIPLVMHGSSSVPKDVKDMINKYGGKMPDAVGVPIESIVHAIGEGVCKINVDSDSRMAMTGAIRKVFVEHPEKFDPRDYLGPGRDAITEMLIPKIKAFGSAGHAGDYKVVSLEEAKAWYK
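Giardia FBPA (40 nM reagent) was preincubated 10 min at RT with compound (up to 57.5 uM final), then substrate plus GAPDH/TPI/NAD/arsenate coupling system with diaphorase/resazurin was added; resorufin fluorescence (525/598 nm) was read after 20 min.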
RE007 growth inh – qHTS Assay for Inhibitors of the HIV-1 protein Vpr | S. pombe RE007 Vpr strain, BacTiter-Glo ATP luminescence, 24 h | Potency, µM (top dose mostly 92.2 µM), inactives show at the highest dose activity change, negative = less growth, usual class: inhibitors | hit rate 0.21% among 360,000 | AID 651644, 2012; active means well fitted falling curve with a large enough effect; inconclusive means small, poorly fitted or top-dose-only effect; inactive means no such curve, though single readings can be large or run the other way; further: nearly all actives have a fitted effect of over 50% in size
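Fission yeast RE007 carrying one integrated HIV-1 vpr copy, seeded at OD 0.01 in PMG+AL medium with 23 nL pinned compound. Grown 24 h at 30 degrees; viability read by BacTiter-Glo luminescence after 5 min.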
TbPYK inhibitor – qHTS of Trypanosoma Brucei Inhibitors. pyruvate kinase (Trypanosoma brucei), Q57TT1. TbPYK enzyme, Kinase-Glo Plus ATP luminescence, 45 min. Potency, µM (doses to about 76.8 µM), for the others: at the top dose activity, negative = inhibition, actives largely listed as inhibitors. hit rate 0.12% among 410,000; further: nearly all actives have a fitted effect of over 50% in size
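ADP (130 uM final) triggers the TbPYK reaction after compound addition; incubation is 45 min at room temperature. Kinase-Glo Plus is then added and luminescence imaged. Normalized data are fitted to concentration-effect curves.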
An asterisk follows results filed as active; ? = inconclusive; . = no result shown; [ ] = another dose, or the depositor's remark. This is a sample that favours compounds with a hit; in the whole collection about 0.95% have one here. Unless noted, the call rests on the fitted dose curve; in most records, active means well fitted curve in the direction sought with a large enough effect; inconclusive means small, poorly fitted or top-dose-only effect, or another doubt; inactive means no such curve, though single readings can be large; an effect the other way counts as inactive or inconclusive. On the % scale 0 is the no-effect control and ±100 the full control effect; potency means the concentration at half of the fitted maximal effect.

SMILES	LmPK inh	Giardia FBPA inh	RE007 growth inh	TbPYK inhibitor
O=C(NCCCN1CCOCC1)c1sc2cc([N+](=O)[O-])ccc2c1Cl	-2%	2.5µM*	0%	?
CCOc1ccc(NC(=O)Nc2ccccc2SC)cc1	7.9µM*	-2%	-7%	-9%
NS(=O)(=O)c1ccc(NC(=S)NCC2CCCO2)cc1 (stereo unspecified)	-1%	-2%	5%	-19%
CNC(=O)Oc1ccc(-c2cn3cc(C)ccc3n2)cc1	-22%	-32%	?	-1%
O=C(OCc1ccc(F)cc1)c1ccc2c(c1)-c1ccccc1C2=O	3%	.	-6%	-11%
N#CC(C#N)=c1ccc2c(c1)NC1(CCCCC1)N=2	14µM*	?	?	?
CCc1c(-c2n[nH]c(=S)n2Cc2ccccc2)csc1C	?	16%	4%	?
O=C1/C(=C\c2cc([N+](=O)[O-])ccc2O)SC(=S)N1Cc1ccc(Cl)cc1	1%	0%	40µM*	-3%
COc1ccc(S(=O)(=O)N2CCC(C(=O)NCCN3CCOCC3)CC2)cc1	0%	.	-7%	4%
Cc1ccc(S(=O)(=O)Nc2cccc3ccc[n+](C)c23)cc1	.	-27%	.	.
Cc1ccc(C(C[N+](=O)[O-])c2c(C)[nH]n(-c3ccccc3)c2=O)cc1 (stereo unspecified)	0%	?	20µM*	5%
COC(=O)c1ccc2nc(-c3cccc(N)c3)cn2c1	25µM*	-10%	-14%	-15%
CC(=O)N1CCC(N(Cc2ccco2)C(=O)Nc2cccc(C)c2)CC1	.	.	.	-15%
COc1ccc2nc3ccccc3nc2c1N	?	-11%	?	-16%
C=CC[n+]1ccc(/C=C2\C=Cc3cc(C)ccc3N2CC)c2ccccc21	?	?	32µM*	-34%
Cc1ccsc1C(=O)Nc1ccc2c(c1)OCCO2	16µM*	-8%	-24%	?
Oc1ccc(N=Cc2ccc(OCc3ccccc3)cc2)cc1	-27%	20µM*	-1%	-23%
Cc1occc1-c1n[nH]c(=S)n1-c1ccccc1	?	-8%	-1%	18µM*
CC1COC2=C1C(=O)C(=O)c1c2ccc2c1CCCC2(C)C (stereo unspecified)	.	1.6µM*	.	.
CN(C(=O)Nc1ccccc1)C1CCS(=O)(=O)C1 (stereo unspecified)	0%	2%	16%	-8%
C=CCOC(=O)c1cc(-c2ccc(/C=C3\C(=O)NC(=O)C(C#N)=C3C)o2)ccc1Cl	13%	?	40µM*	-11%
O=C1CN(/N=C\c2ccc([N+](=O)[O-])o2)C(=O)N1	.	-24%[21.7 µM]	.	.
COc1ccc(N2C(=O)CC(Sc3n[nH]c(-c4ccccc4)n3)C2=O)cc1 (stereo unspecified)	11%	-20%	18µM*	-20%
CC(=O)C1=C(c2ccc(Br)cc2)C(=O)c2ccccc2C1=O	1%	0.28µM*	?	-6%
CC(=O)NCCNc1ncncc1-c1ccc(N(C)C)cc1	.	-16%	.	.
SMILES	LmPK inh	Giardia FBPA inh	RE007 growth inh	TbPYK inhibitor
C#CCCCCCCCCCCCc1ccco1	.	1%	.	.
Cc1ccc(N=Cc2c(C)[nH]n(-c3nc4ccccc4[nH]3)c2=O)cc1	25µM*	16%	3.2µM*	?
CCOc1ccc(N2C(=O)CC(N(C)Cc3ccccc3)C2=O)cc1 (stereo unspecified)	-6%	3%	35µM*	-6%
O=C1CC(Sc2nnnn2C2CCCCC2)C(=O)N1c1ccccc1 (stereo unspecified)	6%	6%	?	-12%
CN(C)c1ccc(/C=C/c2ccc3c4ccccc4ccc3[n+]2-c2ccccc2)cc1	1%	-11%	28µM*	?
CN(C)c1ccc(C(=C2C=CC(=[N+](C)C)C=C2)c2ccc(N(C)C)cc2)cc1	.	16µM*	.	?
CN(C)c1ccc(C=NN2CCCCCC2)cc1	.	.	4%	-10%
CNCC(=O)NC(CCCN=C(N)N)C(=O)NC(C(=O)NC(Cc1ccc(O)cc1)C(=O)NC(C(=O)NC(Cc1cnc[nH]1)C(=O)N1CCCC1C(=O)NC(C)C(=O)O)C(C)C)C(C)C (stereo unspecified)	.	.	.	-4%
COC(=O)c1cccc(-n2sc3ccccc3c2=O)c1	.	.	?	6.3µM*
CCOCc1[nH]c(=S)[nH]c(=O)c1Cc1ccc(OC(C)C)cc1	8%	-4%	14%	0%
COc1ccc(C(=O)NC(=S)Nc2nnn(C)n2)cc1	4%	1.8µM*	.	-13%
O=C(Nc1ccccc1F)c1ccc(C(=O)c2ccccc2)cc1	4%	.	0%	-1%
Cn1nnc(NC(=S)NC(=O)c2ccco2)n1	-1%	1.3µM*	-7%	-27%
CCOC(=O)c1ccc(N=c2ssnc2Cl)cc1	-12%	?	?	35µM*
COc1ccccc1-n1c(-c2ccc(NS(C)(=O)=O)cc2)n[nH]c1=S	7.9µM*	-13%	0%	?
Oc1ccc2c3c1OC1C(O)C=CC4[C@@H](C2)NCC[C@]314 (stereo partly specified)	.	.	.	-7%[157 µM]
COc1ccc(OC)c2c1C(=O)c1ccccc1C2=O	-15%	?	-8%	0%
COc1nc(C)ccc1-c1noc(-c2ccccn2)n1	22µM*	18%	1%	-5%
Cc1ccc(C(=O)OCn2ncc(Cl)c(Cl)c2=O)cc1	6%	6%	50µM*	14%
CC(=O)Oc1ccc(C2(c3ccc(OC(C)=O)cc3)Oc3ccccc3NC2=O)cc1	.	.	.	-5%
CC1CCN(C2CC(=O)N(c3ccccc3)C2=O)CC1 (stereo unspecified)	0%	5%	20µM*	-2%
CCOC(=O)CC(S(=O)(=O)c1ccccc1)S(=O)(=O)c1ccccc1	.	.	2µM*	-5%
COc1ccc(CCNC(=O)[C@H](C)NC(=O)N2CCn3c2nc2ccccc23)cc1OC	5%	.	3%	-3%
O=C(NCCCN1CCOCC1)c1sc2cc(Cl)ccc2c1Cl	-10%	-1%	?	-5%
c1ccc(N2CCN(c3nc4cc5c(cc4s3)OCO5)CC2)cc1	2%	6%	7%	-8%
SMILES	LmPK inh	Giardia FBPA inh	RE007 growth inh	TbPYK inhibitor
C/C(=N\NC(=O)c1ccncc1)c1cccs1	-11%	-5%	-3%	-5%
CN1CCc2cc(O)cc3c2C1Cc1ccc(O)c(O)c1-3 (stereo unspecified)	.	14µM*	.	.
Cc1ccc2c3c(cccc13)-c1ccccc1C2=O	-2%	1%	0%	1%
C[C@]12CC[C@@H]3c4ccc(O)cc4CC[C@H]3[C@@H]1CCC2OC(=O)CCC1CCCC1 (stereo partly specified)	.	.	.	1%
O=C(Nc1ccccc1)c1ccccc1O	-2%	1%	-30%	-8%
C/C(=N/OC(=O)c1ccc(C)cc1)c1cccs1	10µM*	-2%	?	?
CC(=O)OCC1=C[C@H]2[C@@H]3C(C)(C)[C@]3(OC(C)=O)C[C@@H](C)[C@]2(O)[C@@H]2C=C(C)C(=O)[C@@]2(O)C1	.	-9%	.	.
C/C(=C(\CCO)SSCC1CCCO1)N(C=O)Cc1cnc(C)nc1N (stereo unspecified)	.	.	.	5%

Screens as filed in PubChem.
